SRC1 TRFRET art: TR-FRET artefact, counter-screen to PPARgamma/SRC-1 agonist assay; TR-FRET detection artefact counter-screen, emission ratio; stronger effect = higher value; TR-FRET ratio at 8 µM; 0.34% of 99,000 active; AID 1051; in the data active = TR-FRET ratio above about 2300
PPARg SRC-2 ag: PPARgamma-driven SRC-2 recruitment agonism; PPARgamma LBD-SRC-2 recruitment, biochemical; 0.34% of 200,000 active; activation, % at 8 µM; AID 1032; P37231; in the data active = activation above about 22%
Target sequence (P37231 whole entry, looked up, the tested form may be a part): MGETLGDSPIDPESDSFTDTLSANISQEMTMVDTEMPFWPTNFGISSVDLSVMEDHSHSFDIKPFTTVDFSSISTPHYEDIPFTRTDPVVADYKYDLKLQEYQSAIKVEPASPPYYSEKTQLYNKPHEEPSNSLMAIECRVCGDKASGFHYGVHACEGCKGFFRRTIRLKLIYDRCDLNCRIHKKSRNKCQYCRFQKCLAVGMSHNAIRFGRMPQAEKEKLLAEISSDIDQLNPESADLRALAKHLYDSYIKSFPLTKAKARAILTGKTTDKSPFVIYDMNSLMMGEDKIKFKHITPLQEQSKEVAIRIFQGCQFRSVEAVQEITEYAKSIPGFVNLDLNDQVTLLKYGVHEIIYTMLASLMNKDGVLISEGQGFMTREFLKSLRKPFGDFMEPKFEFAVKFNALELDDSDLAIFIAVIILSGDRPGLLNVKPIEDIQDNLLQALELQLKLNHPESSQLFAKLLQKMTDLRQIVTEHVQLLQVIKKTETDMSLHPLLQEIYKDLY
SRC2 TRFRET art: TR-FRET artefact, counter-screen to PPARgamma/SRC-2 agonist assay; stronger effect = higher value; TR-FRET ratio at 8 µM; 0.4% of 200,000 active
PPARg SRC1 recr: PPARgamma-driven SRC-1 recruitment agonism | 0.41% of 200,000 active | PPARgamma-SRC-1 coactivator recruitment biochemical assay | activation, % at 8 µM | P37231; in the data active = activation above about 19%
SRC3 TRFRET art: flags TR-FRET format artefacts in PPARgamma SRC-3 recruitment agonist screen | AID 1048 | 0.39% of 99,000 active | TR-FRET artefact counter-screen, PPARgamma/SRC-3 format; stronger effect = higher value | TR-FRET ratio at 8 µM
PPARg SRC3 recr: PPARgamma-driven SRC-3 recruitment agonism. P37231. biochemical PPARgamma/SRC-3 coactivator recruitment assay. activation, % at 8 µM. 0.26% of 200,000 active. AID 731; in the data active = activation above about 23%
Of the large screens only hits and unclear results are named; the others gave an inactive call. Sampled rows, rich in hits. Any-hit rate of the full collection: about 0.84%. Rule as the data show it, unless noted: active = TR-FRET ratio above about 2000; inactive = the rest.

Cc1ccc(S(=O)(=O)NCCn2c(C)cc3ccccc32)cc1	SRC2 TRFRET art 2803 (no result: SRC1 TRFRET art, SRC3 TRFRET art)
Cc1cc(NC(=O)c2cc(-c3ccc(C)s3)nc3ccccc23)no1	none (no result: SRC1 TRFRET art, SRC3 TRFRET art)
Cc1cccc(-c2noc(-c3cc4ccccc4oc3=O)n2)c1	none (no result: SRC1 TRFRET art, SRC3 TRFRET art)
CN(C)c1ccc(CN(C(=O)COc2ccc(Br)cc2)C2CCS(=O)(=O)C2)cc1 (configuration not stated)	none (no result: SRC1 TRFRET art, SRC3 TRFRET art)
CCOc1ccc2cc(C#N)c(SCC(=O)NC(C)CC)nc2c1 (configuration not stated)	PPARg SRC1 recr 32 (no result: SRC1 TRFRET art, SRC3 TRFRET art)
CCOC(=O)COc1ccc(/C=C2\NC(=S)N(CC)C2=O)cc1	PPARg SRC-2 ag 94, SRC2 TRFRET art 3635
CC(/C=N/NC(=O)c1sc(N)nc1C)=C\c1ccccc1	none
CCCCNC(=O)CSc1nc2ccccc2n1S(=O)(=O)c1ccc(Br)cc1	SRC2 TRFRET art 1974
Cc1ccc(Oc2ccc(-c3nnc(-c4ccccc4)o3)cc2[N+](=O)[O-])cc1C	none
O=C(COC(=O)c1cc(-c2cccc3ccccc23)nc2ccccc12)NC1CCS(=O)(=O)C1 (configuration not stated)	none
CN(C)S(=O)(=O)c1cccc(NC(=O)c2cc(-c3cccs3)nc3ccccc23)c1	SRC2 TRFRET art 2036, SRC3 TRFRET art 2449
O=C(CC1CCCC1)Nc1ccc2c(c1)CCC2	PPARg SRC-2 ag 57 (no result: SRC1 TRFRET art, SRC3 TRFRET art)
Cc1csc(C(C#N)C(=O)c2ccncc2)n1 (configuration not stated)	PPARg SRC-2 ag 31, SRC2 TRFRET art 2112
CC/C(C)=N/NC(=O)c1[nH]c2ccc(C)cc2c1-c1ccccc1	SRC2 TRFRET art 1988
Cc1ccccc1C(=O)c1cccn1CC(=O)NCCN1CCN(c2cccc(C)c2C)CC1	none (no result: SRC1 TRFRET art, SRC3 TRFRET art)
Cc1ccc(CNC(=O)Cn2cccc2C(=O)c2ccccc2C)cc1	none
Cc1ccc(-n2c(=S)[nH]c3c(oc4ccccc43)c2=O)cc1C	none
Cc1ccc(-n2c(SCC(=O)Nc3cccc(S(=O)(=O)NC4=NCCCCC4)c3)nc3ccccc3c2=O)cc1	SRC2 TRFRET art 2048, SRC3 TRFRET art 2355
CSc1ncccc1C(=O)OCC(=O)c1ccc(Br)s1	SRC1 TRFRET art 2355, SRC3 TRFRET art 3227
CC(C)(C)NC(=O)CSc1nc(O)cc(=O)n1-c1ccccc1F	PPARg SRC3 recr 29 (no result: SRC1 TRFRET art, SRC3 TRFRET art)
COc1ccc(NCCNc2ccc(OC)cc2)cc1	PPARg SRC1 recr 20 (no result: SRC1 TRFRET art, SRC3 TRFRET art)
Cc1cc(-c2n[nH]c(=S)n2-c2ccccc2)nn1C	none
CCOC(=O)c1ccc(NC(=O)C(C)Sc2nc(O)c(-c3ccccc3)c(=O)[nH]2)cc1 (configuration not stated)	none
Cc1ccc(CSC2=Nc3ccccc3C3=NC(=O)CN23)cc1	none
O=[N+]([O-])c1cccc(C=Nc2cc3c(cc2Br)OCCO3)c1	none
COc1ccc(OCC(=O)Nc2cc(-c3nn(C)c(=O)c4ccccc34)ccc2OC)cc1	PPARg SRC1 recr 38 (no result: SRC1 TRFRET art, SRC3 TRFRET art)
Cc1ccc(S(=O)(=O)NCC(=O)OCC(=O)c2cccs2)cc1	none (no result: SRC1 TRFRET art, SRC3 TRFRET art)
O=C(CCCCCn1c(=S)[nH]c2ccc(N3CCOCC3)cc2c1=O)NCc1ccc(Cl)cc1	SRC3 TRFRET art 2786
O=C(CSc1nc2ccccc2c(=O)n1-c1ccc(F)cc1)Nc1ccc(Cl)c(S(=O)(=O)N2CCOCC2)c1	SRC2 TRFRET art 2212, SRC3 TRFRET art 2299
COc1ccc(-c2ccc(C#N)c(SCC(=O)Nc3sc4c(c3C#N)CCC4)n2)cc1OC	none (no result: SRC1 TRFRET art, SRC3 TRFRET art)
CCOC(=O)Cn1c(=NC(=O)c2cc(-c3cccs3)nc3ccccc23)sc2cc(S(N)(=O)=O)ccc21	SRC3 TRFRET art 2342
CCc1ccc(OCC(=O)Nc2ncn[nH]2)cc1	none
COc1cccc(CNC(=O)C2CCCN(S(=O)(=O)c3c(C)[nH]c(=O)[nH]c3=O)C2)c1 (configuration not stated)	none (no result: SRC1 TRFRET art, SRC3 TRFRET art)
COc1ccc2c(c1)[nH]c(=O)c1sc3ccccc3c12	none (no result: SRC1 TRFRET art, SRC3 TRFRET art)
Cc1cc(C)c(S(=O)(=O)Nc2ccc3[nH]c(=O)[nH]c3c2)c(C)c1	PPARg SRC1 recr 22
O=C(OCC(=O)N1CCN(C(=O)COC(=O)c2ccncc2)CC1)c1ccncc1	none (no result: SRC1 TRFRET art, SRC3 TRFRET art)
O=C(CSc1nc2ccccc2s1)Nc1cc(S(=O)(=O)N2CCOCC2)ccc1Cl	SRC3 TRFRET art 2069
CCOC(=O)CCC(=O)NNC(=O)COc1ccc(C(C)C)cc1Br	none
O=C(NCc1ccco1)c1c2c(nc3ccccc13)CCC2	none
CCC12CN3CC(CC)(CN(C1)C3c1ccc([N+](=O)[O-])o1)C2=O (configuration not stated)	none
O=C(c1ccc(Cn2c(=S)[nH]c3ccc(N4CCOCC4)cc3c2=O)cc1)N1CCN(c2ccc(F)cc2)CC1	SRC1 TRFRET art 3474, SRC2 TRFRET art 2803, SRC3 TRFRET art 3426
Cc1cccc2nc(-c3ccccc3)nc(N3CCC(O)(c4ccc(Cl)cc4)CC3)c12	SRC2 TRFRET art 2045
COc1cccc(-c2cc3nc(-c4ccccc4)cc(N4CCC5(CC4)OCCO5)n3n2)c1	SRC2 TRFRET art 2317 (no result: SRC1 TRFRET art, SRC3 TRFRET art)
CCOCCn1c(=NC(=O)c2cc(Cl)sc2Cl)sc2cc(S(N)(=O)=O)ccc21	SRC3 TRFRET art 4758, PPARg SRC3 recr 30
COC(=O)Cc1c(C)c2ccc(OC(=O)c3ccccc3)cc2oc1=O	none (no result: SRC1 TRFRET art, SRC3 TRFRET art)
O=C(CSc1nnc(-c2cccs2)n1-c1ccccc1)N1CCc2ccccc21	PPARg SRC1 recr 30 (no result: SRC1 TRFRET art, SRC3 TRFRET art)
C/C(O)=C(\N=Nc1cc(C)ccc1O)C(N)=O	none
O=C(CCCCCn1c(=S)[nH]c2ccc(N3CCOCC3)cc2c1=O)NCc1ccccc1Cl	SRC3 TRFRET art 3063
O=C(N/N=C/C(Br)=C/c1ccccc1)NC1CCCCC1	none
COc1cccc(-c2csc(N3CCN(C(=O)NC45CC6CC(CC(C6)C4)C5)CC3)n2)c1	SRC2 TRFRET art 2123 (no result: SRC1 TRFRET art, SRC3 TRFRET art)
COc1cc(-c2nc3ccccn3c2/N=C/c2cc(OC)c(OC)c(OC)c2)ccc1O	PPARg SRC-2 ag 26, PPARg SRC1 recr 23 (no result: SRC1 TRFRET art, SRC3 TRFRET art)
CCOc1cc(/C=N/NC(=O)c2ccc(O)cc2)ccc1Oc1nc(Cl)ncc1F	SRC1 TRFRET art 2558
Oc1ccc(N=C/C=C/c2cccc(Br)c2)cc1-c1nc2ccccc2s1	none
Cc1cc(C)c(S(=O)(=O)NCc2ccc3c(c2)cc(C)n3C)c(C)c1	SRC2 TRFRET art 2083 (no result: SRC1 TRFRET art, SRC3 TRFRET art)
COc1cccc(-c2ccc(C#N)c(SCC(=O)NCCc3cccc(Cl)c3)n2)c1	SRC2 TRFRET art 1982 (no result: SRC1 TRFRET art, SRC3 TRFRET art)
CCCCn1c(=S)[nH]c2ccc(N3CCOCC3)cc2c1=O	none
N#Cc1c(-c2ccccc2)cc(-c2ccccc2)nc1Br	SRC3 TRFRET art 2095
Cc1cccc(NC(=O)c2cc(-c3ccc(C)s3)nc3ccccc23)n1	SRC2 TRFRET art 2007, SRC3 TRFRET art 2191
COCCn1c(=NC(=O)c2cc(Cl)sc2Cl)sc2cc(S(N)(=O)=O)ccc21	none
O=C(Nn1c(O)c(C=C2N=c3ccccc3=N2)sc1=S)c1ccc(Cl)cc1	none (no result: SRC1 TRFRET art, SRC3 TRFRET art)
CCc1cc2ccc(OC)cc2nc1SCC(=O)NNC(=O)c1ccco1	SRC2 TRFRET art 2005
Cc1ccccc1-n1c(C)cc(/C=N/NC(=O)c2ccncc2)c1C	none (no result: SRC1 TRFRET art, SRC3 TRFRET art)
COc1ccccc1NC(=O)C1=C(C)NC(SCC(=O)c2ccccc2)=C(C#N)C1c1ccco1 (configuration not stated)	SRC2 TRFRET art 2496 (no result: SRC1 TRFRET art, SRC3 TRFRET art)
O=C(Cc1ccccc1[N+](=O)[O-])NCCSCc1c(F)cccc1Cl	none (no result: SRC1 TRFRET art, SRC3 TRFRET art)

High-throughput results (PubChem BioAssay)
